A selection: hits, their analogues and other compounds. The true share with any hit is near 4%.
D1 ag: activates the human D1 dopamine receptor | P21728 | HEK293 T-REx D1 cells, calcium flux, agonist mode | activation, % at 2 µM | 360,000 compounds, 1% hits | AID 504660; further: 0% is about no effect
Target sequence (P21728 whole entry, looked up): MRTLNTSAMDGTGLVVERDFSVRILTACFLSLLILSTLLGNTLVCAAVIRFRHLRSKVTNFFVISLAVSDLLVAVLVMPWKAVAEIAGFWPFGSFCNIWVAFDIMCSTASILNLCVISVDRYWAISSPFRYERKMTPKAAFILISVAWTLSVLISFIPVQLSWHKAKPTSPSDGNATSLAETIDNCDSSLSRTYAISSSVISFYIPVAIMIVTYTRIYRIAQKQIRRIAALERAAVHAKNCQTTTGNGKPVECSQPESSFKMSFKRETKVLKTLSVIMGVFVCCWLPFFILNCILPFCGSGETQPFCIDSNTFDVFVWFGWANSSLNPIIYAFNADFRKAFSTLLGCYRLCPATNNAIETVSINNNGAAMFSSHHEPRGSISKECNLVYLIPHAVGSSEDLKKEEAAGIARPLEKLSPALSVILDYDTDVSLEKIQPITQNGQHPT
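Inducible HEK293 T-REx D1 cells, force-coupled to calcium signalling, were plated at 4000 cells/well with tetracycline and held overnight at 30 C. After no-wash calcium dye loading, compound-evoked calcium rise over 180 s flagged agonists.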
TRHR agonist: TRH receptor (human) agonism; TRHR cells, calcium flux fluo-8, FDSS agonist mode; activation, % at 2 µM; 360,000 compounds, 0.18% hits; AID 493084; further: 0% is about no effect
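Agonist-mode FDSS calcium read (Ex 480/Em 530, 1 s cycles) in 1536-well TRHR cells with fluo-8 dye, after 10-cycle baseline and 23 nL compound addition; TRH at EC20 (10 nM final) added afterwards for the enhancer phase.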
D1 antag: human D1 dopamine receptor antagonism; activity change, negative = inhibition, % at 10 µM; P21728; AID 504652; 360,000 compounds, 3.2% hits; HEK293 TREx D1 cells, calcium flux, dopamine EC80; active compounds read low; in the data active means activity change below about -30%; further: on the % scale 0 is the no-effect control and ±100 the full control effect
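After overnight tetracycline induction at 30 C, force-coupled D1 HEK293 cells took up a no-wash calcium dye at room temperature. Compounds were added and monitored 180 s, and the response to EC80 dopamine was then recorded.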
Glioma ERSR ind: ER stress response induction in glioma; Potency, µM, without a hit: top-dose activation, usual class: activators; 420,000 compounds, 0.02% hits; U87-MG GRP78 promoter luciferase reporter, 16 h; active means well fitted activation curve with a large enough effect; inconclusive means small, poorly fitted or top-dose-only effect; inactive means no such curve, though single readings can be large or run the other way; further: potency means the concentration at half of the fitted maximal effect; series mostly up to about 76 µM; % of control where 0% means no effect; nearly all actives have a fitted effect of over 35% in size
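Stably transfected U87-MG human glioma cells carrying a GRP78-based luminescent sensor were seeded at 1000 cells/well, pin-dosed with compounds and incubated 16 h. Luciferase reagent was then added, and end-point luminescence was read after 10 min at room temperature.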
TRHR PAM: TRH receptor (human) allosteric enhancement | 360,000 compounds, 0.66% hits | enhancement, % at 2 µM | TRHR cells, fluo-8 calcium fluorescence, EC20 TRH enhancement | P34981; in the data active means enhancement above about 30%; further: 0% is about no effect
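TRHR-expressing cells loaded with fluo-8 calcium dye were read kinetically (ex 480/em 530) during compound addition, then stimulated with an EC20 of TRH (10 nM final). Enhancement of the Gq-mediated intracellular calcium response was scored.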
D1 potentiator: potentiators of human D1 dopamine receptor. P21728. HEK293 TREx D1 cells, calcium flux, dopamine EC20 potentiation. potentiation, % at 10 µM. 360,000 compounds, 0.036% hits. AID 504651; in the data active means potentiation above about 30%; further: 0% is about no effect
Active calls of the source: *; ? = inconclusive; · = not tested or not shown; ! = not active in a repeat. Unless noted, no stated cut-off is given here; in the data, active means activation above about 30%; inactive means the rest.

SMILES	D1 ag	TRHR agonist	D1 antag	Glioma ERSR ind	TRHR PAM	D1 potentiator
Cc1cccc(N2CCN(C(=O)c3cccc(N4C(=O)C5C6C=CC(C6)C5C4=O)c3)CC2C)c1 (stereo unspecified)	12	-1	-35*	-5%	11	-11
O=C(CSc1nc(NS(=O)(=O)c2ccccc2)cc(=O)[nH]1)Nc1cccc(C(F)(F)F)c1	3	0	-3	-2%	3	-2
CC1(c2ccc([N+](=O)[O-])cc2)Nc2ccccc2S1 (stereo unspecified)	0	0	1	?	31*	3
CC(=O)N1CCC(N(CCN2CCOCC2)C(=S)Nc2ccc(C)cc2)CC1	1	1	-2	-1%	-1	-2
CC(C)(C)OC(=O)N1CCC2(CC1)Oc1ccc(F)cc1C(=O)C21CC(c2ccccc2)=NO1 (stereo unspecified)	·	·	·	-5%	·	·
CCOc1ccc(C(C(=O)NC2CCCC2)N(CCCO)C(=O)c2ccc(-c3ccccc3)[nH]2)cc1 (stereo unspecified)	1	-1	-30*	-4%	-7	3
O=C(O)CCNC(=O)CCCn1nnc2ccccc2c1=O	1	0	-43*	-1%	-1	-1
CCc1ccc(C(=O)C(C)OC(=O)Cc2n[nH]c(=O)c3ccccc23)cc1 (stereo unspecified)	3	2	-17	4%	11	31*
CC1CCN(c2ncnc3ccccc23)CC1	22	2	-34*	-3%	-1	-5
Cc1sc2ncn(CC(=O)NCC(=O)N(C)Cc3ccccc3)c(=O)c2c1C	1	-1	-5	-3%	7	0
O=C(O)C(Sc1ccncn1)c1ccccc1 (stereo unspecified)	1	0	-35*	0%	2	2
O=c1c2[nH]c3cc(Br)sc3c2cnn1Cc1ccccc1F	2	-2	6	·	-1	3
O=C(Cc1ccccc1Nc1c(Cl)cccc1Cl)OCO/N=[N+](\[O-])N1CCCC1	·	·	·	2%	·	·
CC(C)OC(=O)c1ccccc1C(=O)c1ccc(N)c([N+](=O)[O-])c1	-1	0	-34*	-3%	-4	-5
Cc1ncc(CN2CCC(C(=O)Nc3ccc(Oc4cccnc4)cc3)CC2)cn1	3	0	-6	-2%	-4	2
Cc1ccccc1NC(=O)c1c(NC(=O)C(F)(F)F)sc2c1CCCCC2	35*	3	-21	-1%	12	-1
CC(=O)c1ccc(N2CCN(C(=O)Nc3cccc(F)c3)CC2)cc1	5	1	-35*!	0%	-1	-4
CCOc1ccc(NC2=C(OC)C(=O)c3ccccc3C2=O)cc1	0	-1	-33*	-2%	-1	-2
Cc1cccc(-c2nc(N3CCN(c4ccc(F)cc4)CC3)c3ccccc3n2)c1	0	-1	-14	0%	8	1
Cn1c(=O)c2c(nc(CN3CCN(Cc4ccccc4)CC3)n2Cc2cccc(Cl)c2)n(C)c1=O	40*	-1	1	0%	-3	-14
Cc1cc(-c2nn3c(-c4ccccc4)nnc3s2)c2ccccc2n1	-1	0	-33*	-2%	-2	-6
CCN1CCc2c(sc(NC(=O)Nc3ccc(Cl)c(Cl)c3)c2C(N)=O)C1	418*	159*	-8	3%	-20	-2
O=C(CN1C(=O)CCOc2ccccc21)Nc1ccc(Cl)c(S(=O)(=O)N2CCOCC2)c1	1	-1	10	-5%	2	2
Cc1ccc(NC(=O)Cn2c(=O)ccn(Cc3ccccc3)c2=O)cc1S(=O)(=O)N1CCOCC1	·	·	·	-3%	·	·
Cc1c(C(=O)NCc2c(F)cc(F)cc2F)oc2ccc(S(=O)(=O)N3CCOCC3)cc12	3	1	-45*	-2%	-2	-4
SMILES	D1 ag	TRHR agonist	D1 antag	Glioma ERSR ind	TRHR PAM	D1 potentiator
Cc1cccc(C)c1NC(=O)CN(C)C(=O)[C@H](C)NC(=O)c1ccco1	4	0	-80*	5%	-3	7
Cc1ccccc1C(=O)Nc1ccnn1C1CCN(Cc2c(C)n(C)c3ccccc23)CC1	12	0	-34*	-2%	10	-3
Cc1cccc(C(=O)N2CCN=C2SCc2ccc([N+](=O)[O-])cc2)c1	6	0	5	0%	1	4
COc1ccc(Cn2c(SCc3ccc(C(=O)NC4CCCCC4)cc3)nc3cccnc32)cc1	6	1	6	-2%	7	4
O=C(COC(=O)/C=C/c1cccs1)Nc1nc(-c2ccccc2)cs1	5	0	13	21%	1	-3
CC(C)c1ccccc1NC(=O)CNCCc1ccc(C(F)(F)F)cc1	36*	1	-1	-2%	-2	-2
CS(=O)(=O)N(CC(=O)N1CCc2ccccc2C1)c1cccc(F)c1	3	1	-18	2%	1	-5
CN1CCN(c2ccc(C(CC(N)=O)NC(=O)Cc3cccc4ccccc34)cc2[N+](=O)[O-])CC1 (stereo unspecified)	2	-1	-1	-5%	9	-3
COC(=O)C1CCN(C(c2cc(OC)c(OC)c(OC)c2)c2sc3nc(C)nn3c2O)CC1 (stereo unspecified)	0	0	3	-1%	31*	-10
COc1ccc(NC(=O)c2ccc(C)cc2)cc1	1	0	3	-9%	0	18
CCN(Cc1ccccc1)C(=O)/C=C/c1ccccc1[N+](=O)[O-]	-1	1	4	-1%	-8	-1
Cc1ccc2onc(CC(=O)Nc3cccc(C(F)(F)F)c3)c2c1	0	1	-75*	-2%	-19	-6
CCOC(=O)CC(NC(=O)Cn1nnc(-c2ccccc2C)n1)c1ccc(OC)cc1 (stereo unspecified)	31*!	1	-19	-2%	-1	-9
COC(=O)C1=C[C@@H](C(=O)OC)[C@H]2C3=C(C(=O)[C@@]2(C)NC(=O)c2ccccc2)[C@H](C)C(C(=O)OC)=C(C(=O)OC)[C@@H]3C1	·	·	·	-6%	·	·
CC(C)C1N(C(=O)N(C)C)CCN1S(=O)(=O)c1ccccc1 (stereo unspecified)	1	0	13	-3%	5	-3
Nc1c(C(=O)Nc2ccc(C(=O)O)cc2)sc2nc3c(cc12)CCCC3	1	0	0	-7%	3	1
Cn1nc(-c2ccccc2)cc1NC(=O)Nc1ccc(F)cc1	12	1	-44*	8%	2	-13
Cc1cccc(-c2nc(C#N)c(NCc3ccco3)o2)c1	1	-1	-31*	4%	-5	0
O=C(O)CC/C(=N/NC(=O)CNC(=O)C(c1ccccc1)c1ccccc1)c1ccccc1	4	-1	-34*	-7%	-3	-10
COc1ccc2c3c(cccc13)C(=O)CC2	52*	122*	0	-1%	8	-10

Screening results deposited in PubChem by National Center for Advancing Translational Sciences (NCATS).
